AddAB inh: less growth of phage-infected E. coli with AddAB | E. coli expressing H. pylori AddAB, absorbance growth | inhibition, % at 11.9 µM | actives 0.29% (n = 330,000); in the data active = inhibition above about 12%;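 also: 0% = vehicle wells of infected cells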
E coli growth-1: counter-screen for AddAB inhibitors: E. coli growth inhibition; AID 449728; actives 0.27% (n = 330,000); inhibition, % at 11.9 µM; E. coli V3065 growth, OD600 absorbance, 18 h;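 active = inhibition above the campaign's mean inhibition across all tested compounds plus 3 SD, cut at about 9.9% in these data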;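 also: uninfected addAB+ strain grown without phage in ampicillin broth; 0% = DMSO wells and 100% = ciprofloxacin 0.95 µg/ml wells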
E coli growth-2: blocks Escherichia coli growth | OD600, 23 h; stronger effect = lower value | OD600 absorbance (concentration not given with the values) | actives 0.21% (n = 330,000) | AID 1053175;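 active = OD600 absorbance below the run mean of sample wells minus 3.6 SD, in any replicate, cut at about 0.56 in these data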
Tat export inh: E. coli Tat transport inhibition; E. coli MC4100 TorA-mCherry Tat export, fluorescence; inhibition, % at 10 µM; actives 0.036% (n = 340,000); AID 488895;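 active = mean replicate inhibition at least 50% and at least half of replicates individually reaching 50%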;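 also: exported cargo escapes ClpAP degradation while cytoplasmic cargo is degraded and loses fluorescence; 0% = median of neutral control wells and 100% = median of NaSCN control wells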
phage Ecoli inh: E. coli growth loss with phage present. growth absorbance. actives 0.26% (n = 360,000). inhibition, % at 11.9 µM; in the data active = inhibition above about 11%
RecBCD conf: confirmation: growth loss of phage-infected RecBCD+ E. coli (RecBCD inhibitor screen). shares compounds with phage Ecoli inh. E. coli V66 + T4 2- phage, growth OD. inhibition, % at 11.9 µM. actives 45% (n = 890). AID 651982;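 active = mean inhibition over triplicates exceeding the hit threshold derived in the original primary screen, cut at about 11% in these data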
Ecoli viability: bacterial viability inhibition counter-screen for RecBCD; E. coli viability, absorbance (OD) growth; actives 29% (n = 890); inhibition, % at 11.9 µM; shares compounds with phage Ecoli inh; in the data active = inhibition above about 20%;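 also: E. coli strain V66 grown with compound alone and no phage infection; 0% = bacteria with DMSO vehicle only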
AddAB counter: growth loss of phage-infected AddAB E. coli, RecBCD counter-screen | shares compounds with phage Ecoli inh | E. coli expressing H. pylori AddAB + T4 phage, OD growth; gene 2 mutant T4, recBCD-deleted host | inhibition, % at 11.9 µM | actives 45% (n = 890) | AID 651984;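 active = mean inhibition above the solvent-only control wells' mean plus 3 SD, cut at about 22% in these data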;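 also: higher means less bacterial growth from phage killing when AddAB is blocked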
Starred values were filed as active, the others as inactive; i = inactive; · = no result given. In the library only some 0.51% were active in any assay of this set; here they are far more common.

SMILES	AddAB inh	E coli growth-1	E coli growth-2	Tat export inh	phage Ecoli inh	RecBCD conf	Ecoli viability	AddAB counter
Cc1nn(-c2cccc(Cl)c2)c(Cl)c1C=NNC(=O)c1cccs1	·	·	0.681	·	·	·	·	·
Cc1ccc(S(=O)(=O)N2C(c3ccc(Cl)c(Cl)c3)CC=C(C(=O)O)C2c2ccccc2)cc1 (stereo not given)	·	·	0.694	·	·	·	·	·
Cc1cc(-c2ccc(C=Nn3cnnc3)o2)c(C)c([N+](=O)[O-])c1	·	·	0.71	·	·	·	·	·
CC(C)(C)C1COC(=O)C(NC(=O)OCC2c3ccccc3-c3ccccc32)CC=CCC(CC(=O)N(CCO)Cc2ccccc2)C(=O)N1 (stereo not given)	·	·	0.715	·	·	·	·	·
Cc1cc(C(=O)NC(c2ccccc2)[C@@]2(C)CC2C(C)C(=O)Nc2ccc3ccccc3c2)n(C)n1 (stereo not given in full)	·	·	0.714	·	·	·	·	·
Cc1cc(-c2ccccc2)n(-c2cc(N/N=C/c3ccccc3O)ncn2)n1	9.3	5.3	·	-3.9	16.3*	5.7	6.5	4.2
CCCS(=O)(=O)c1c(S(=O)(=O)CCC)c2c(C)cccn2c1C(N)=O	3.4	1.7	0.702	1.6	2.0	·	·	·
CCOC1OC(C(=O)NCc2nc3ccccc3[nH]2)=CC(c2ccc(C(F)(F)F)cc2)C1CCCO (stereo not given)	·	·	0.68	·	·	·	·	·
CSc1ccc(C=NNC(=O)CN2CCN(Cc3ccc(C)cc3)CC2)cc1	·	·	0.662	·	·	·	·	·
O=C(NCc1ccccc1)C1CCN(S(=O)(=O)c2cccc3cccnc23)CC1	1.2	-2.0	0.743	-0.7	2.0	·	·	·
COc1cc(C=CC(=O)O)cc(OC)c1O	·	·	0.665	·	·	·	·	·
O=C(Nc1ccc(F)cc1)Nc1cc(OCC(F)(F)F)cc(OCC(F)(F)F)c1	3.7	2.6	0.676	-6.2	11.5*	1.6	2.9	5.8
CC(O)C1CNC(=S)N1CCc1cccc(F)c1 (stereo not given)	·	·	0.716	·	·	·	·	·
COc1cc(N(C)C)ccc1C=c1c2ccccc2n2c1cc(-c1ccccc1)[n+]2C	·	·	·	i	27.6*	32.3*	36.1*	97.2*
O=C(NNC(=O)c1cc(-c2cccnc2)nc2ccccc12)Nc1ccc(Cl)cc1	8.1	5.7	0.524*	-2.4	13.3*	8.6	9.1	1.8
COc1cccc(/C=N/Nc2nccnc2Cl)c1O	·	·	·	1.7	1.0	·	·	·
CC1(C)c2[nH]c3ccccc3c2CC2C(=O)N(Cc3ccccc3Cl)C(=O)N21 (stereo not given)	·	·	0.681	·	·	·	·	·
COc1ccc(CCNC(=O)CC(NC(=O)c2ccccc2Cl)c2ccccc2)cc1 (stereo not given)	0.3	-1.2	0.709	-0.4	1.8	·	·	·
COc1ccc(N2C(=O)C3CCCN3C2c2cccc(Br)c2)cc1 (stereo not given)	2.5	-1.7	0.781	0.8	0.9	·	·	·
COc1ccccc1NC(=O)NNC(=O)c1ccc2ccccc2c1O	·	·	0.677	0.0	11.1*	8.8	9.7	7.8
CN1CC2C3C(=O)N(C)C(=O)C3[C@](C)(C1=O)N2C(=O)c1ccc(Br)cc1 (stereo not given in full)	·	·	0.674	·	·	·	·	·
O=c1[nH]nnc2c1ncn2C1OC(CO)C(O)C1O (stereo not given)	·	·	·	·	16.5*	23.3*	16.6	28.3*
On1onc2c3cc(-c4ccccc4)nc3ccc21	11.1	11.5*	0.469*	-11.8	12.7*	6.6	11.1	4.5
CN(C)c1ccc(C=NNC(=O)CNC(=O)/C=C/c2ccccc2)cc1	·	·	0.697	·	·	·	·	·
CCN(CC)c1ccc(C(NC(=O)C(C)C)c2ccc3cccnc3c2O)cc1 (stereo not given)	·	·	·	·	20.9*	7.7	8.7	15.9
COC(=O)C1=C(N)n2c(sc(=Cc3cccnc3)c2=O)=C(C(=O)OC)C1c1cccnc1 (stereo not given)	·	·	0.703	·	·	·	·	·
Cc1cc(Nc2ccccc2Cl)c2ccccc2n1	1.1	1.8	0.63	-4.6	14.9*	-0.4	-0.9	9.3
NCCCCC(C(=O)N1CCNCC1)n1cc(C(N)CO)nn1 (stereo not given)	·	·	0.723	·	·	·	·	·
COc1ccccc1S(=O)(=O)Cc1ccc(C(=O)N2CCOCC2)o1	5.0	0.6	0.723	-6.3	34.6*	-1.0	-1.2	-0.1

Compound activity (PubChem BioAssay)
